# A selection: hits, their analogues and other compounds. The true share with any hit is near 3.8%.
# CBFb RUNX1 block – inhibitors of human CBF-beta and RUNX1 interaction; Q01196+Q13951; AlphaScreen CBFb-His/RUNX1-biotin binding, biochemical; Potency, µM (highest dose often 59.8 µM), actives largely listed as inhibitors; 230,000 tested, under 10 active; AID 1477
#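 Compounds were screened at multiple concentrations against a preformed CBF-beta(His)/RUNX1(biotin) complex (30 nM of each) for 15 min at room temperature, followed by 90 min with nickel and streptavidin beads and AlphaScreen reading.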
# KCNH2 WT inh – KCNH2 (human, wildtype) channel inhibition; Q12809; AID 720551; 0.37% of 340,000 active; U2OS, BacMam KCNH2, thallium flux FluxOr; active compounds read low; activity change, % at 1.84 µM;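 active = maximum activity change below -70%; inconclusive = maximum activity change between -70% and -50%; inactive = maximum activity change above -50%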
#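 U2OS cells were transduced with wild-type KCNH2 virus (2.03 x 10^8 / mL) for 4 h at room temperature, then cultured overnight at 37 C. Thallium flux was read with FluxOr dye. Rate constants were normalized to DMSO controls.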
# KCNH2 3.1 inh – KCNH2 3.1 (human) potassium channel inhibition. U2OS KCNH2 3.1, thallium flux FluxOr; active compounds read low. activity change, % (tested at about 1.8 µM). 0.95% of 340,000 active. AID 720553;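 active = maximum activity change below -70%; inconclusive = maximum activity change from -70% to -50%; inactive = maximum activity change above -50%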;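 also: thallium influx rate constant from kinetic fluorescence after stimulation buffer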
#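 Normalized rate constant (relative to positive and negative DMSO controls) derived from a 2 min kinetic fluorescence read after stimulation; U2OS cells expressing the 3.1 isoform via virus at 1.77 x 10^8 /mL.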
# MBNL1-CUG inh – MBNL1-poly(CUG) RNA binding inhibition. Q9NR56. TR-FRET MBNL1-His/biotin-(CUG)12 binding, 665/545 ratio. Potency, µM (doses to about 57.5 µM), actives largely listed as inhibitors. 0.036% of 280,000 active. AID 2675; active = well fitted inhibition curve with a large enough effect in the signal ratio, with a control signal flat, not every such curve was filed as active; inconclusive = small, poorly fitted or top-dose-only effect, or effect the other way, or a change in a side signal; inactive = no such curve, though single readings can be large or run the other way; the % refers to the signal ratio
# Target sequence (Q9NR56 whole entry, looked up): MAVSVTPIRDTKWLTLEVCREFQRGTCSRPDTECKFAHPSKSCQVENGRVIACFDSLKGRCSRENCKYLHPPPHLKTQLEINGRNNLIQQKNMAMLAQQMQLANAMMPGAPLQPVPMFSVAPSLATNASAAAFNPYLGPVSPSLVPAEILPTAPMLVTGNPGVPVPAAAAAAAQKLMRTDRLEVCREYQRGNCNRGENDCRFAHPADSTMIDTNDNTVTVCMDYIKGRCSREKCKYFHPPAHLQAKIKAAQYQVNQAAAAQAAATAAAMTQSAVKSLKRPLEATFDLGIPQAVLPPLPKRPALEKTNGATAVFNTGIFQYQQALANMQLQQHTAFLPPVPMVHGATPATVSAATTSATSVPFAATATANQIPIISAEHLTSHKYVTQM
#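 Compounds (final 92 nM to 58 uM) are added to His-tagged MBNL1 and biotin-(CUG)12, then terbium anti-His antibody and streptavidin-XL665 (5 nM final). After 60 min at room temperature, the 665/545 nm ratio is read.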
# VDR inh – blocks the human vitamin D receptor | P11473 | VDR-SRC2-3 peptide fluorescence polarization, 2 h | Potency, µM, actives largely listed as inhibitors | 0.93% of 400,000 active | AID 504847
#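 VDR–SRC2-3 interaction, FP format. Cmpds 23 nl via pintool, brief spin, 2 h ambient incubation.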
# PLK1 PBD block – PLK1 (human) polo-box domain binding inhibition | P53350 | Plk1 PBD binding of FITC phosphopeptide, fluorescence polarization | Potency, µM, most hits filed as inhibitors | 2.8% of 360,000 active | AID 720504; also: series mostly up to about 57 µM; nearly all actives have a fitted effect of over 65% in size
# USP1-UAF1 confirm – blocks human USP1/UAF1 cleavage of Ub-Rhodamine; Potency, µM (series often up to 56.8 µM), actives largely listed as inhibitors; AID 540327; Ub-Rhodamine cleavage, fluorescence kinetic read; 50% of 50 active; shares compounds with VDR inh
# VDR inh confirm – inhibits human vitamin D receptor, primary hit validation; shares compounds with VDR inh; VDR-coactivator inhibition assay, qHTS confirmation; Potency, µM, usual class: inhibitors; 89% of 840 active; AID 602199
# VDR FP fluor – confirmation of human VDR-coactivator binding inhibitors, fluorescein label | shares compounds with VDR inh | VDR-coactivator binding, fluorescein fluorescence polarization | Potency, µM (series often up to 57.1 µM), actives largely listed as inhibitors | 48% of 840 active | AID 602200
# VDR bla reporter – inhibits human VDR in beta-lactamase reporter cells. shares compounds with VDR inh. VDR beta-lactamase reporter cells, FRET ratio; cells co-treated with VDR agonist LG190178. Potency, µM (series often up to 46.1 µM), actives largely listed as inhibitors. 23% of 840 active. AID 602202
# VDR cytotox – counter-screen for vitamin D receptor inhibitors: cytotoxicity; shares compounds with VDR inh; cytotoxicity counter-screen, cell viability, qHTS; Potency, µM (top dose mostly 48.3 µM), most hits filed as cytotoxic; 18% of 840 active; also: nearly all actives have a fitted effect of over 75% in size
# Hits are given with their value; n = inactive; u = inconclusive; x = no result shown; ! = not active in a repeat. Unless noted, calls follow the shape of the dose curve; as a rule, active = well fitted curve in the direction sought with a large enough effect; inconclusive = small, poorly fitted or top-dose-only effect, or another doubt; inactive = no such curve, though single readings can be large; an effect the other way counts as inactive or inconclusive.
SMILES,CBFb RUNX1 block,KCNH2 WT inh,KCNH2 3.1 inh,MBNL1-CUG inh,VDR inh,PLK1 PBD block,VDR inh confirm,VDR FP fluor,VDR bla reporter,VDR cytotox,others
Cc1ccc(NC(=O)CCCc2nnc3n(C)c(=O)c4sccc4n23)cc1F,x,x,x,x,n,x,x,x,x,x,
Cc1ccc(-c2nn(-c3ccccc3)cc2C=C2C(=O)CC(C)(C)CC2=O)cc1,n,n,n,n,25.1µM,0.67µM,u,3.55µM,n,n,
CCOC(=O)N1C(=O)[C@](CC)(c2ccccc2)N1C(=O)OCC,x,x,x,n,79.4µM,16.8µM,u,u,n,n,
Cc1oc2ncn(CC(C)C)c(=O)c2c1C(=O)NC(C)c1ccccc1 (stereo unspecified),x,x,x,x,n,x,x,x,x,x,
Nc1cc(S(=O)(=O)Nc2ccccc2Cl)ccc1N1CCCCC1,x,n,n,x,u,2.38µM,7.08,7.08µM,n,n,
O=C(/C=C/c1cccc([N+](=O)[O-])c1)c1ccc2c(c1)OCCO2,n,n,n,x,u,n,12.6,12.6µM,u,u,
O=C(NCCCN1CCOCC1)c1ccc(Cl)s1,n,n,n,n,n,n,x,x,x,x,
CC1(C)Cc2c(sc(NC(=O)/C=C/C(=O)O)c2C#N)CO1,n,n,n,n,n,n,x,x,x,x,
Cc1ccc(CN2C(=O)C(=O)c3cc(Br)cc(C)c32)cc1,x,x,x,x,17.8µM,x,7.08,10µM,n,n,
CCN(CC)C(=O)c1sc2c(c1C)c(=O)n(Cc1ccccc1)c(=O)n2Cc1c(C)cc(C)cc1C,x,x,x,x,n,x,x,x,x,x,
CCN(CC)c1ccc(NC(=O)CCc2c(C)nc3ncnn3c2C)c(C)c1,x,x,x,x,n,x,x,x,x,x,
COc1cc(OC)c(NC(=O)Cn2c(=O)c(C(F)(F)F)nc3ccccc32)cc1Cl,x,x,x,x,n,x,x,x,x,x,
CC1=C(CO)C(=O)OC([C@@H](C)C2CC[C@H]3C4C[C@H]5O[C@]56[C@@H](O)C=CC(=O)[C@]6(C)C4CC[C@]23C)C1 (stereo partly specified),n,x,x,n,17.8µM,n,11.9,10µM,5.8µM,u,
COc1ccc(S(=O)(=O)Nc2cc(Sc3ncn[nH]3)c(O)c3ccccc23)cc1,n,x,x,u,20µM,x,21.2,u,u,18.4µM,
O=C(CCN1CCc2ccccc2CC1)c1ccc2c(c1)OCCO2,n,n,n,n,u,13.4µM,12.6,11.2µM,u,u,
CN(CC(=O)NC1CCCc2ccccc21)C1CCCCC1 (stereo unspecified),n,n,n,n,n,n,x,x,x,x,
CC(C)CN1C(=O)/C(=C(/C#N)C(=O)NC2CCCCC2)c2ccccc21,n,n,n,n,u,u,2.82,2.82µM,n,n,
COc1cccc(Cn2c(CNC(=O)c3cc([N+](=O)[O-])ccc3Cl)nc3cccnc32)c1,x,x,x,x,n,x,x,x,x,x,
Cc1cc(C)c(S(=O)(=O)Nc2cc(SCC(=O)O)c(O)c3ccccc23)cc1C,n,n,n,u,22.4µM,1.5µM,5.32,11.2µM,n,u,
COc1ccc(N=Cc2nc(-c3ccccc3)oc2OC(=O)c2ccccc2)cc1,n,n,n,x,39.8µM,u,9.47,u,n,n,
Cc1nc(NC(=O)c2ccc(Cl)cc2)sc1Cc1ccc2c(c1)OCO2,n,n,x,n,79.4µM,u,u,u,n,u,
COc1cc(-c2cc(C(=O)Nc3cc(S(=O)(=O)N4CCOCC4)ccc3O)c3ccccc3n2)cc(OC)c1OC,x,n,n,x,u,16.8µM,u,31.6µM,n,n,
COc1ccc(N2C(=O)c3ccccc3NC2c2ccc(OC)c(COc3ccc(NC(C)=O)cc3)c2)cc1 (stereo unspecified),x,x,x,x,n,x,x,x,x,x,
COc1cc(/C=C2/C(=O)N(c3ccc(C)c(C)c3)N=C2C)cc([N+](=O)[O-])c1O,x,n,n,n,n,n,x,x,x,x,
CCOC(=O)c1cc(OC(=O)c2cccc(Cl)c2)n(-c2ccccc2)n1,x,x,x,x,n,x,x,x,x,x,
SMILES,CBFb RUNX1 block,KCNH2 WT inh,KCNH2 3.1 inh,MBNL1-CUG inh,VDR inh,PLK1 PBD block,VDR inh confirm,VDR FP fluor,VDR bla reporter,VDR cytotox,others
O=C(N/N=C/C(Br)=C\c1ccccc1)c1cccs1,n,n,n,n,n,n,x,x,x,x,
CC1=NNC(=O)/C1=C\c1cn(-c2ccccc2)nc1-c1ccc(Cl)cc1,n,n,n,n,12.6µM,5.32µM,u,11.2µM,u,20.6µM,
FC(F)(F)c1cccc(Sc2nc(-c3ccccc3)nnc2C(F)(F)F)c1,n,n,n,n,31.6µM,n,15,u,u,u,
Cc1ccc(S(=O)(=O)N2CCN(c3nc(-c4cccs4)cc4ccccc34)CC2)cc1,x,x,x,x,n,x,x,x,x,x,
CCOC(=O)CCS(=O)(=O)c1nc(-c2ccccc2)cc(C(F)(F)F)n1,n,n,n,n,44.7µM,u,5.97,10µM,u,u,
COc1ccc(S(=O)(=O)Nc2cc(SCC(=O)O)c(O)c3ccccc23)cc1,x,n,n,u,u,1.5µM,15.8,14.1µM,u,u,
Cc1ccc(CNC(=O)C(C)n2nc(C)n3c(cc4sccc43)c2=O)cc1 (stereo unspecified),x,x,x,x,n,x,x,x,x,x,
CCCCCCCCCOC(=O)CNc1nc(C#N)nc(NCC(=O)OCCCCCCCCC)n1,x,x,x,x,n,x,x,x,x,x,
COc1ccc2nc(S(=O)Cc3ncc(C)c(OC)c3C)[nH]c2c1 (stereo unspecified),n,n,n,n,89.1µM!,23.8µM,2.67,u,n,n,
COc1cccc(-n2nnc(-c3nc(-c4ccccc4F)no3)c2C)c1,x,x,x,x,n,x,x,x,x,x,
COc1ccc(S(=O)(=O)c2cnc(SCC(=O)Nc3cc(F)ccc3C)[nH]c2=O)cc1Cl,x,x,x,x,n,x,x,x,x,x,
CC(C)Sc1ncc(Cl)c(C(=O)Nc2ccc(S(=O)(=O)N3CCCCC3C)cc2)n1 (stereo unspecified),x,x,x,x,n,x,x,x,x,x,
CCOC(=O)c1ccc(N=Cc2nc(-c3ccccc3)oc2OC(C)=O)cc1,n,n,n,n,17.8µM,4.74µM,4.23,u,n,n,
COc1cc(/C=C2\C(=O)N(c3ccc(S(N)(=O)=O)cc3)N=C2C)ccc1OC(=O)c1ccco1,n,n,n,u,u,3.77µM,10,3.55µM,n,n,
CCOC(=O)c1c(NC(=O)c2cc(C(C)C)on2)sc(C)c1C,x,x,x,x,n,x,x,x,x,x,

# Screening results from PubChem BioAssay.
